# Test results reported in PMC7862700, “An all-to-all approach to the identification of sequence-specific readers for epigenetic DNA modifications on cytosine”.
# Legend:
# Assay in all cases: DAPPL (digital affinity profiling via proximity ligation, sequencing); 10 mM Tris-HCl pH 7.5, 50 mM NaCl, 1 mM DTT, 4% glycerol, room temperature, 30 min; GST-TFs on glutathione beads, 16-mer random dsDNA library, 0.1% formaldehyde crosslink after washing; high values mean tight binding
# FEV = target: T1, FEV (Homo sapiens, UniProt Q99581 1-238); details: protein: recombinant; tags: N-terminal GST; dsDNA, one strand shown
# T1 sequence: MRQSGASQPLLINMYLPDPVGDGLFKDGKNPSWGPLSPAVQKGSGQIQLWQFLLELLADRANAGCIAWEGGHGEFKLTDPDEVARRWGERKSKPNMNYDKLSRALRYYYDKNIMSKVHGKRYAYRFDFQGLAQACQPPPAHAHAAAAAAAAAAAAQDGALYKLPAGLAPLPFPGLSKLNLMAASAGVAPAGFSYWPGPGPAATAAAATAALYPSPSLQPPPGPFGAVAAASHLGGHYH
# In short: (§1)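 Binding signal is defined as a hexamer's read frequency for one factor over its frequency for the tag-only sample. To obtain reads, GST-fused human transcription factors were expressed in yeast, captured on glutathione beads, barcoded with DNA and pooled with that sample. Pools met 200 nmole of a 16-mer random double-stranded DNA library in Tris/NaCl/DTT/glycerol buffer for 30 min at room temperature before washing, 0.1% formaldehyde crosslinking, proximity ligation (BsaI/T4 ligase, 1 h, 37 °C), PCR and Illumina NextSeq500 sequencing.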
# ETV5 = ETV5 (Homo sapiens, UniProt P41161 1-510); details: protein: recombinant; tags: N-terminal GST; dsDNA, one strand shown
# ETV5, sequence (P41161 whole entry): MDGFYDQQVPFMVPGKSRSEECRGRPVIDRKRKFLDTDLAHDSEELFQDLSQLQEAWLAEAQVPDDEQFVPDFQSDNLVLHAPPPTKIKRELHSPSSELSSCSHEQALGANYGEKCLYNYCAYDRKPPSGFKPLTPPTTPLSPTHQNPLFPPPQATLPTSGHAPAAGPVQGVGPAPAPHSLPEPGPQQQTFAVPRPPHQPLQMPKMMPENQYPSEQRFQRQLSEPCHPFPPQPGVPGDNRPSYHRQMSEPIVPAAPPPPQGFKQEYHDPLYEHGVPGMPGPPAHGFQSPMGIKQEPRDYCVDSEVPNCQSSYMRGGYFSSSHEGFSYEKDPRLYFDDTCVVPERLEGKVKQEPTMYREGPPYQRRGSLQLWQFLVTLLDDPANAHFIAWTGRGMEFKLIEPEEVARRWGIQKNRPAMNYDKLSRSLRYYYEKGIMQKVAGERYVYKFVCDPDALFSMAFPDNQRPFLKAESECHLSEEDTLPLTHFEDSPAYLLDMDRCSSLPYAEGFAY
# In short: as §1
# HSF1 = HSF1 (Homo sapiens, UniProt Q00613 1-529); details: protein: recombinant; tags: N-terminal GST; chain copies: 3; dsDNA, one strand shown
# HSF1, sequence (Q00613 whole entry): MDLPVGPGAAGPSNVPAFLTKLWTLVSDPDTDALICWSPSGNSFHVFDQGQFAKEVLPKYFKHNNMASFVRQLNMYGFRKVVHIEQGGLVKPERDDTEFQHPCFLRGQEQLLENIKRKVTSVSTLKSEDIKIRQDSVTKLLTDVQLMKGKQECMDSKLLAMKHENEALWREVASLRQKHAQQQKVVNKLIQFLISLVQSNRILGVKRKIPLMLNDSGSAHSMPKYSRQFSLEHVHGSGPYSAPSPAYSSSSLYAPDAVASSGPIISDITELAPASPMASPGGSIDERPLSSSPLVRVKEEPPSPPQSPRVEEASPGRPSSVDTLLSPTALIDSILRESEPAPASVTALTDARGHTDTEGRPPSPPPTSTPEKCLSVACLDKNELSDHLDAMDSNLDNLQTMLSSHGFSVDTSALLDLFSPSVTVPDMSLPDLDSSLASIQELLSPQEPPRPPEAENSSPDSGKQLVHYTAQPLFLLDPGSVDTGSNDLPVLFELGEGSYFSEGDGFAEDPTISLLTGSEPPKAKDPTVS
# In short: as §1
# SPIC = target: T2, SPIC (Homo sapiens, UniProt Q8N5J4 1-248); details: protein: recombinant; tags: N-terminal GST; dsDNA, one strand shown
# T2 sequence: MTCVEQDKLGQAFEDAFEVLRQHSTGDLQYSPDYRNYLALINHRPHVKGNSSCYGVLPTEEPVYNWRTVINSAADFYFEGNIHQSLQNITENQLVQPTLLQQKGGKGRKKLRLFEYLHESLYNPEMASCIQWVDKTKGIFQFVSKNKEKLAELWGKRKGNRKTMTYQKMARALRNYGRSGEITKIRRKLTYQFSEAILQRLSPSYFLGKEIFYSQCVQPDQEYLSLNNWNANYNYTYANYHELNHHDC
# In short: as §1
# ELF4 = ELF4 (Homo sapiens, UniProt Q99607 1-663); details: protein: recombinant; tags: N-terminal GST; dsDNA, one strand shown
# ELF4, sequence (Q99607 whole entry): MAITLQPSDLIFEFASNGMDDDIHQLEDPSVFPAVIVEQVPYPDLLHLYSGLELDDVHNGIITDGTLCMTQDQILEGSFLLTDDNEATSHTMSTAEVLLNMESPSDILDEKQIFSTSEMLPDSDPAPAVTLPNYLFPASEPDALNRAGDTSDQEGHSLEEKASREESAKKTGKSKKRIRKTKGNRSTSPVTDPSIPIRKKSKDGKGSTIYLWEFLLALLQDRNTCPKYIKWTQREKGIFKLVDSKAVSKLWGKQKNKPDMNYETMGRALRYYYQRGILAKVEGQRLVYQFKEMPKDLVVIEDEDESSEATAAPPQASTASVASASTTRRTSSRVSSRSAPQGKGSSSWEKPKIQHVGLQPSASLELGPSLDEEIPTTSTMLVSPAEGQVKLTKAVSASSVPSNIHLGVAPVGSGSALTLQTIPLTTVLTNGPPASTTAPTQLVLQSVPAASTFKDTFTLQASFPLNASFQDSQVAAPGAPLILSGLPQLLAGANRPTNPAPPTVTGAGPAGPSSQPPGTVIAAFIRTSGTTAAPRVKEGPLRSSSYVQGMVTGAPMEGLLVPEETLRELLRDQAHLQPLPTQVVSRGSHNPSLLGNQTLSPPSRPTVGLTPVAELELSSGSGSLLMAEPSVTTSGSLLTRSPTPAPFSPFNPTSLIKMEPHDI
# In short: as §1
# ELK4 = target: T3, ELK4 (Homo sapiens, UniProt P28324-2 1-405); details: protein: recombinant; tags: N-terminal GST; dsDNA, one strand shown
# T3 sequence: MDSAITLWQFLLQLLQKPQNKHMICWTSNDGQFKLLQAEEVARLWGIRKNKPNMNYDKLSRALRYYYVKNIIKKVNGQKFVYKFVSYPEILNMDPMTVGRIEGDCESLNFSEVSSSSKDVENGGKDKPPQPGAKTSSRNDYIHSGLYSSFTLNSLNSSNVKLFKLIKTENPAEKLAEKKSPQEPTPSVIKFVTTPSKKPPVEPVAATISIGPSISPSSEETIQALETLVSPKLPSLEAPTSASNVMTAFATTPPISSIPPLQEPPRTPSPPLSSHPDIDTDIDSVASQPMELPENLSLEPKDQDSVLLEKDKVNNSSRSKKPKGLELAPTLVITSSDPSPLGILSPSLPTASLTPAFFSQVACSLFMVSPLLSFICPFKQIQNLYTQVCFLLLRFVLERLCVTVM
# In short: as §1
# ETV2 = target: T4, ETV2 (Homo sapiens, UniProt O00321 1-342); details: protein: recombinant; tags: N-terminal GST; dsDNA, one strand shown
# T4 sequence: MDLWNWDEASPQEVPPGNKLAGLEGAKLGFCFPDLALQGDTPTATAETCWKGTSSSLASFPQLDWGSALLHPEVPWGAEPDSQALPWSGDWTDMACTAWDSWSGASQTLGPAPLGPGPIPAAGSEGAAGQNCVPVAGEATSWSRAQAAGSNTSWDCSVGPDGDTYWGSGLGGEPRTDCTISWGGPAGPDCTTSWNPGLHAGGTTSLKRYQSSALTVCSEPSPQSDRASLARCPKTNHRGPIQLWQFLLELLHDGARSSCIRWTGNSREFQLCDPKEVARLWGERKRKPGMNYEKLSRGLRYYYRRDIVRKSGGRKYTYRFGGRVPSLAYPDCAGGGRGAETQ
# In short: as §1
# ELF3 = target: T5, ELF3 (Homo sapiens, UniProt P78545 1-371); details: protein: recombinant; tags: N-terminal GST; dsDNA, one strand shown
# T5 sequence: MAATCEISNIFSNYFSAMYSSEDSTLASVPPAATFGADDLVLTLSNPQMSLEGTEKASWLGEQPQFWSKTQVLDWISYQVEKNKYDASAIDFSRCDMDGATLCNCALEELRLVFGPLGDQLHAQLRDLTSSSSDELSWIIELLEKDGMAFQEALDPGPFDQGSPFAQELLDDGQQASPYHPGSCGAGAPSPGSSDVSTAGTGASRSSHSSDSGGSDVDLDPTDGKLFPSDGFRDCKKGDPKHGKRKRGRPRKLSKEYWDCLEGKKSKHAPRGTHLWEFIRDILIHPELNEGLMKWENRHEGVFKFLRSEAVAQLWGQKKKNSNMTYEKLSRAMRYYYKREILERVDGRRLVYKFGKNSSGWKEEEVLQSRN
# In short: as §1
# CRX = CRX (Homo sapiens, UniProt O43186 1-299); details: protein: recombinant; tags: N-terminal GST; dsDNA, one strand shown
# CRX, sequence (O43186 whole entry): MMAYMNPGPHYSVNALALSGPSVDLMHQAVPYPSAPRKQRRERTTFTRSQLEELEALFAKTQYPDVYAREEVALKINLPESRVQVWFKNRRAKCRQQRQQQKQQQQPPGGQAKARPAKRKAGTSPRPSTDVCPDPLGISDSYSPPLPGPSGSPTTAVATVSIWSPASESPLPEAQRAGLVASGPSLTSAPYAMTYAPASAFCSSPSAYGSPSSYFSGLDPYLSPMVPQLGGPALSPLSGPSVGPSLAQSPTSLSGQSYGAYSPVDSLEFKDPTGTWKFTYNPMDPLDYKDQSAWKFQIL
# In short: as §1
# ETV1 = ETV1 (Homo sapiens, UniProt P50549 1-477); details: protein: recombinant; tags: N-terminal GST; dsDNA, one strand shown
# ETV1, sequence (P50549 whole entry): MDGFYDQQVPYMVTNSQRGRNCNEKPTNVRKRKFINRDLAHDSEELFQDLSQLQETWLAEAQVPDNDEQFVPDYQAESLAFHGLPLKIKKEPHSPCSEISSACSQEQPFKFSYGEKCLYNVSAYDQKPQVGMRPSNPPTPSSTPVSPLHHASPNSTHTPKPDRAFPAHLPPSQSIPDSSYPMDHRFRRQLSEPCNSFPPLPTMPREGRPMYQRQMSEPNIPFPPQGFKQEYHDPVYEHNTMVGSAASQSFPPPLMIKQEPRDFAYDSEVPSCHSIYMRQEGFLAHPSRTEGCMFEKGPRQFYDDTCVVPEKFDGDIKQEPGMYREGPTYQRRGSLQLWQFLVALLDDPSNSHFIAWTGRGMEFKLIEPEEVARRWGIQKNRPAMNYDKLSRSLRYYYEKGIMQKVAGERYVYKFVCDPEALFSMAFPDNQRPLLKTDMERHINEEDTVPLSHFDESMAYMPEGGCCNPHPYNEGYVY
# In short: as §1
# ERF = target: T6, ERF (Homo sapiens, UniProt P50548 1-548); details: protein: recombinant; tags: N-terminal GST; dsDNA, one strand shown
# T6 sequence: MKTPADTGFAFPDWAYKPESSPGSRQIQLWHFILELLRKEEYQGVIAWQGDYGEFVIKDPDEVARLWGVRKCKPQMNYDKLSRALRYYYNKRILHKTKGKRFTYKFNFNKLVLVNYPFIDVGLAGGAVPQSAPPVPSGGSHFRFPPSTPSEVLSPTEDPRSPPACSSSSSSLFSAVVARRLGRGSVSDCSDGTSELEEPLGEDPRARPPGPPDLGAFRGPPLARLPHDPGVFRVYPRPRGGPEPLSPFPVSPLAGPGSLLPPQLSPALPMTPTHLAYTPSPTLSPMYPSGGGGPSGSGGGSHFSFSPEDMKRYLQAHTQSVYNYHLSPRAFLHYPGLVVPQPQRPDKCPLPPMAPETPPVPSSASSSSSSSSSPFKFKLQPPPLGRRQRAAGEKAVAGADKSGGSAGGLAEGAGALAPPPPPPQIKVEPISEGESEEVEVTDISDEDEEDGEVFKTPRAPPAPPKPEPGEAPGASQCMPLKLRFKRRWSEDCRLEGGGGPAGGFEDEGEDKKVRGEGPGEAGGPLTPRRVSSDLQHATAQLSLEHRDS
# In short: as §1
# ETV3L = target: T7, ETV3L (Homo sapiens, UniProt Q6ZN32 1-361); details: protein: recombinant; tags: N-terminal GST; dsDNA, one strand shown
# T7 sequence: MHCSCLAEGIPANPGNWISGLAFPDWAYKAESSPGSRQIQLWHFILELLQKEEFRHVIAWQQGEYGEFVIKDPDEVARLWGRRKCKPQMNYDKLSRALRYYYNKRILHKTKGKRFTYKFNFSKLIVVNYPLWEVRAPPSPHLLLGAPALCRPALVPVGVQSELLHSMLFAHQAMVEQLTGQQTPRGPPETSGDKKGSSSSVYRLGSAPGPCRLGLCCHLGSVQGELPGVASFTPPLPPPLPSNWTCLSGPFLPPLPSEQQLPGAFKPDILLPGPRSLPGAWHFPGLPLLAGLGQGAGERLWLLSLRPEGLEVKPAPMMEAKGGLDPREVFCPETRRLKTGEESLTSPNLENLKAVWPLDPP
# In short: as §1
# ETS2 = target: T8, ETS2 (Homo sapiens, UniProt P15036 1-469); details: protein: recombinant; tags: N-terminal GST; dsDNA, one strand shown
# T8 sequence: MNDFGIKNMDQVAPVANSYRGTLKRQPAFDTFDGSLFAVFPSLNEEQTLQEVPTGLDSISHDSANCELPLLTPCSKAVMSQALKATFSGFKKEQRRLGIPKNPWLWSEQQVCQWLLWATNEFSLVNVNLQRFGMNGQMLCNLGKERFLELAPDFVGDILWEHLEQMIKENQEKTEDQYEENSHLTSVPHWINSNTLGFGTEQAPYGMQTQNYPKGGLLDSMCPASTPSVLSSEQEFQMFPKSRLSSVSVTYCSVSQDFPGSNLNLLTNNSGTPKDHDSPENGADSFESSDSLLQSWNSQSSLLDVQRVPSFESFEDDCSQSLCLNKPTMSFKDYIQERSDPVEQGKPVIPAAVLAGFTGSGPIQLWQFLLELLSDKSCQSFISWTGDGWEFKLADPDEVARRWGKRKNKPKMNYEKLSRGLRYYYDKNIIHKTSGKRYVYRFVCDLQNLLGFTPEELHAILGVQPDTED
# In short: as §1
# SPDEF = target: T9, SPDEF (Homo sapiens, UniProt O95238 1-335); details: protein: recombinant; tags: N-terminal GST; dsDNA, one strand shown
# T9 sequence: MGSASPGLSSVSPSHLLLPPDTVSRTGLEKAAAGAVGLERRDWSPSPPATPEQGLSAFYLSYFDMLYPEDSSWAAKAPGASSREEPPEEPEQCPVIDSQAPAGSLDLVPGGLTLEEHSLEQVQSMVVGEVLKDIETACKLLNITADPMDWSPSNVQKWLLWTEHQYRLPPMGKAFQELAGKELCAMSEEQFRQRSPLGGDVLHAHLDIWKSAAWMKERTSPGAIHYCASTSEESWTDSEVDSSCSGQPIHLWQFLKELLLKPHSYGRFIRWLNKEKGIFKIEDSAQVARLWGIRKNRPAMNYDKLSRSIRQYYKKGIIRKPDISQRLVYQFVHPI
# In short: as §1
# ETV7 = target: T10, ETV7 (Homo sapiens, UniProt Q9Y603 1-341); details: protein: recombinant; tags: N-terminal GST; dsDNA, one strand shown
# T10 sequence: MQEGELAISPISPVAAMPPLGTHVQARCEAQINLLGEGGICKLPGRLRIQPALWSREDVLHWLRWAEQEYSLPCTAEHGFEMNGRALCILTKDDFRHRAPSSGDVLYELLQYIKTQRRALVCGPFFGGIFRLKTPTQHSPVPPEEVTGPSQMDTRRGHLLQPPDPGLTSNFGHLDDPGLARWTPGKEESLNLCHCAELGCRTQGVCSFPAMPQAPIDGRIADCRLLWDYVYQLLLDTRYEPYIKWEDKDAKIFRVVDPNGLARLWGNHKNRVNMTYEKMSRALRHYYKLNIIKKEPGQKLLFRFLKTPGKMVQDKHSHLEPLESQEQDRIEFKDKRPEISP
# In short: as §1
# ELF5 = target: T11, ELF5 (Homo sapiens, UniProt Q9UKW6-2 1-255); details: protein: recombinant; tags: N-terminal GST; dsDNA, one strand shown
# T11 sequence: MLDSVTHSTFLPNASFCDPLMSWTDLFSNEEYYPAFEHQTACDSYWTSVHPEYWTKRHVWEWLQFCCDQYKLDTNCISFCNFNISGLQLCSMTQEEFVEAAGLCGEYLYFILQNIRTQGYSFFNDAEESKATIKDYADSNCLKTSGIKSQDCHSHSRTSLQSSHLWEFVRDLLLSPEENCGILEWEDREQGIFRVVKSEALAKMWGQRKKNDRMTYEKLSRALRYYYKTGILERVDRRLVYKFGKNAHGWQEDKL
# In short: as §1
# ETV3 = target: T12, ETV3 (Homo sapiens, UniProt P41162-2 1-143); details: protein: recombinant; tags: N-terminal GST; dsDNA, one strand shown
# T12 sequence: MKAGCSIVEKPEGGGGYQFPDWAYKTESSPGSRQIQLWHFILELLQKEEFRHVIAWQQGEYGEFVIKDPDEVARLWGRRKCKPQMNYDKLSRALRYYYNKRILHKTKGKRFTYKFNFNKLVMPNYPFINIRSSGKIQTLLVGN
# In short: as §1
# ETV6 = ETV6 (Homo sapiens, UniProt P41212 1-452); details: protein: recombinant; tags: N-terminal GST; dsDNA, one strand shown
# ETV6, sequence (P41212 whole entry): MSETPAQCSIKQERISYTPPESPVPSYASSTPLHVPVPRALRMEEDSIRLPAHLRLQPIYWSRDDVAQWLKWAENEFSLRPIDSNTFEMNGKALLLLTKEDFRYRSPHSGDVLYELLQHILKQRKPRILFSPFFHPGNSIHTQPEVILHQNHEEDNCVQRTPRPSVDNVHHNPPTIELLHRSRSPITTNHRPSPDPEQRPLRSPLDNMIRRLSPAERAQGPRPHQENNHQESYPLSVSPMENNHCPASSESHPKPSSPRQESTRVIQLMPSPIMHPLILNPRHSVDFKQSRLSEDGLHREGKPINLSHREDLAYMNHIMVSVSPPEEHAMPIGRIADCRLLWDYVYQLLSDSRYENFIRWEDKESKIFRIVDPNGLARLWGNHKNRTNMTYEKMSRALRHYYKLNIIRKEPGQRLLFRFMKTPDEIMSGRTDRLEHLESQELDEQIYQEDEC
# In short: as §1
sequence,measurement,setting,value
CTGATT,binding signal,FEV,"1.05 fold enrichment (6-mer frequency, TF over GST control)"
same,binding signal,ETV5,"1.25 fold enrichment (6-mer frequency, TF over GST control)"
same,binding signal,HSF1,"1.32 fold enrichment (6-mer frequency, TF over GST control)"
same,binding signal,SPIC,"1.5 fold enrichment (6-mer frequency, TF over GST control)"
same,binding signal,ELF4,"1.22 fold enrichment (6-mer frequency, TF over GST control)"
same,binding signal,ELK4,"1.09 fold enrichment (6-mer frequency, TF over GST control)"
same,binding signal,ETV2,"1.21 fold enrichment (6-mer frequency, TF over GST control)"
same,binding signal,ELF3,"1.12 fold enrichment (6-mer frequency, TF over GST control)"
same,binding signal,CRX,"1.51 fold enrichment (6-mer frequency, TF over GST control)"
same,binding signal,ETV1,"1.27 fold enrichment (6-mer frequency, TF over GST control)"
same,binding signal,ERF,"1.21 fold enrichment (6-mer frequency, TF over GST control)"
same,binding signal,ETV3L,"1.26 fold enrichment (6-mer frequency, TF over GST control)"
same,binding signal,ETS2,"1.26 fold enrichment (6-mer frequency, TF over GST control)"
same,binding signal,SPDEF,"1.21 fold enrichment (6-mer frequency, TF over GST control)"
same,binding signal,ETV7,"1.24 fold enrichment (6-mer frequency, TF over GST control)"
same,binding signal,ELF5,"1.19 fold enrichment (6-mer frequency, TF over GST control)"
same,binding signal,ETV3,"1.17 fold enrichment (6-mer frequency, TF over GST control)"
same,binding signal,ETV6,"1.17 fold enrichment (6-mer frequency, TF over GST control)"
